The text below walks through data of PubChem BioAssay (NCATS).

Where “and” joins values, the source holds several entries; their conditions need not be identical. Equal entries are not always repeated. Results filed as inconclusive are left out. Entries that show only a call come without a potency. Calls of active or inactive are those of the source. Unless noted, the call rests on the fitted dose curve; in most records, active means well fitted curve in the direction sought with a large enough effect; inconclusive means small, poorly fitted or top-dose-only effect, or another doubt; inactive means no such curve, though single readings can be large; an effect the other way counts as inactive or inconclusive.

Test [1] can be described thus: P-glycoprotein substrates identified in KB-8-5-11 adenocarcinoma cell line, qHTS therapeutic library screen (AID 1346987). Further: nearly all actives have a fitted effect of over 65% in size. Further: potency means the concentration at half of the fitted maximal effect. The method in brief: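 KB-8-5-11, a colchicine-selected P-gp-overexpressing KB-3-1 subline, was grown without colchicine for the assay. Cells were seeded at 500 cells/well, dosed in concentration-response and incubated 72 h at 37 degree C, 5% CO2. Viability was read by CellTiter-Glo luminescence.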

Test [2] can be described thus: NS1 protein of Zika virus - qHTS assay to identify small molecule inhibitors in human HEK 293 cells (AID 1347053). Further: nearly all actives have a fitted effect of over 55% in size. The method in brief: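 HEK 293; 20 h pre-culture, 37 C/5% CO2; cpd 1 h pre-infection; ZIKV MR766, MOI = 0.5, 24 h, 37 C; TR-FRET NS1 readout (two anti-NS1 Abs); norm. to no-virus vs infected.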
The nature of test [3]: P-glycoprotein substrates identified in KB-3-1 adenocarcinoma cell line, qHTS therapeutic library screen (AID 1346986). Further: nearly all actives have a fitted effect of over 60% in size. Particulars: KB-3-1 parental cells viability, CellTiter-Glo, 72 h; at 44.5 µM (top of the series). Put shortly: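 Resistance attributable to P-gp was assessed by comparing AC50 in KB-8-5-11 with parental KB-3-1 and by tariquidar reversal. Cells were exposed 72 h and viability read by CellTiter-Glo.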

Test [4] in a line: Natriuretic polypeptide receptor (hNpr1) antagonism - Pilot counterscreen GloSensor control cell line (AID 1347045; calls by dose curve). Put shortly: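 HEK293 cGMP GloSensor cells preloaded 2 h with 2% GloSensor reagent, then compound 30 min before baseline luminescence read. Stimulated with 50 uM sodium nitroprusside, 20 min at room temperature, then read again; counterscreen for Npr1 antagonism.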

Test [5] addresses Atrial natriuretic peptide receptor 1 (Homo sapiens) (UniProt P16066). Description: Natriuretic polypeptide receptor (hNpr1) antagonism - Pilot screen (AID 1347049; calls by dose curve;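 further: agonist-evoked cGMP luminescence read 20 min after hNppA addition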). Put shortly:
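HEK293 cells co-expressing hNpr1 and the GloSensor pGS-40F cGMP luciferase sensor were preloaded with 2% GloSensor reagent for 2 h. Compounds were added for 30 min at room temperature, then cells were stimulated with 0.1 nM hNppA for 20 min before luminescence readout.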

The target in test [6] is Atrial natriuretic peptide receptor 2 (Homo sapiens) (UniProt P20594). Nature of the test: Natriuretic polypeptide receptor (hNpr2) antagonism - Pilot subtype selectivity assay (AID 1347050; calls by dose curve). The method, then:
F. Fan, B. F. Binkowski, B. L. Butler, P. F. Stecha, M. K. Lewis, K. V. Wood, Novel genetically encoded biosensors using firefly luciferase. ACS Chem Biol 3, 346-351 (2008).
PROTOCOL TABLE (as described by Inglese J, Shamu CE and Guy RK. 2007)
SEQUENCE No. (e.g., 1, 2, 3, etc.); […] (e.g., Cells, Incubation, Reagent, etc.); VALUE and DESCRIPTION.
1. Cells. Seed 1500 HEK293 cGMP-sensor cells expressing hNpr2 per well in 4uL into Greiner 1536-well white/solid bottom high base, TC plates.
2. Incubation. Incubate plated cells at 37C in 5% CO2, 95% RH overnight.
3. Reagent. Add 1uL per well GloSensor reagent from Promega (2% final concentration) or CO2 independent media vehicle control to respective columns of Greiner 1536-well plates.
4. Incubation. Incubate plated cells at ambient temperature for 2 h., protect from light.
5. Compounds. Library compounds and DMSO vehicle control added at 23nL per well, transferred by Pin Tool.
6. Incubation. Incubate plated cells for 30 min. at ambient temperature, protect from light.
7. Detector. GloSensor baseline pre-read luminescence measured using CCD-based camera (Viewlux).
8. Compound. Add 1uL of hNppC peptide to 1 nM final concentration to stimulate hNpr2 or CO2 independent media as vehicle control.
9. Incubation. Incubate treated cells at ambient temperature for 20 min., protect from light.
10. Detector. GloSensor post-hNppC luminescence measured using CCD-based camera (Viewlux).
NOTES (numbers refer to Sequence numbers above)
1. HEK293 cells expressing hNpr2 and GIP/pGS-40F were grown to 85-95% confluence (48-72 h) in T175 culture flasks (CO2 independent media supplemented with 10% FBS, 1% Pen/Strep antibiotics, and 1 ug/mL puromycin). Trypsinize and harvest cells from T175 culture flasks and filter through 40 um cell strainer. Cells counted with Invitrogen Countess (30,000,000 - 50,000,000 cells/flask). Cells diluted to a final concentration of 375 cells/uL in CO2 independent media and a Millipore multidrop used to dispense 1500 cells per well (4uL/well) into 9 x1536-well Greiner White/Solid bottom, high base tissue-culture treated (TC) plates and one Aurora 1536-well Black/Clear bottom, low base, TC plate (for visual inspection of cell health throughout the duration of the assay).
2. Cells incubated for 24 h. at 37C in 95% RH incubator with metal lid having gas-exchange holes.
3. Prepare GloSensor Reagent (Promega): Reconstitute GloSensor luciferase substrate by adding 8.2mL Hepes buffer to 250mg substrate, mix well, protect from light and stored at -80C. Prepare a fresh 12% GloSensor solution in CO2 independent supplemented plating media (see above). […]
7. Read cellular baseline GloSensor luminescence in presence of test library compounds on the ViewLux [Exposure = 10 s.; Gain = High; Speed = Slow; and Binning = 2X.] […]

Sequence of Atrial natriuretic peptide receptor 1 (Homo sapiens) (P16066 whole entry, looked up): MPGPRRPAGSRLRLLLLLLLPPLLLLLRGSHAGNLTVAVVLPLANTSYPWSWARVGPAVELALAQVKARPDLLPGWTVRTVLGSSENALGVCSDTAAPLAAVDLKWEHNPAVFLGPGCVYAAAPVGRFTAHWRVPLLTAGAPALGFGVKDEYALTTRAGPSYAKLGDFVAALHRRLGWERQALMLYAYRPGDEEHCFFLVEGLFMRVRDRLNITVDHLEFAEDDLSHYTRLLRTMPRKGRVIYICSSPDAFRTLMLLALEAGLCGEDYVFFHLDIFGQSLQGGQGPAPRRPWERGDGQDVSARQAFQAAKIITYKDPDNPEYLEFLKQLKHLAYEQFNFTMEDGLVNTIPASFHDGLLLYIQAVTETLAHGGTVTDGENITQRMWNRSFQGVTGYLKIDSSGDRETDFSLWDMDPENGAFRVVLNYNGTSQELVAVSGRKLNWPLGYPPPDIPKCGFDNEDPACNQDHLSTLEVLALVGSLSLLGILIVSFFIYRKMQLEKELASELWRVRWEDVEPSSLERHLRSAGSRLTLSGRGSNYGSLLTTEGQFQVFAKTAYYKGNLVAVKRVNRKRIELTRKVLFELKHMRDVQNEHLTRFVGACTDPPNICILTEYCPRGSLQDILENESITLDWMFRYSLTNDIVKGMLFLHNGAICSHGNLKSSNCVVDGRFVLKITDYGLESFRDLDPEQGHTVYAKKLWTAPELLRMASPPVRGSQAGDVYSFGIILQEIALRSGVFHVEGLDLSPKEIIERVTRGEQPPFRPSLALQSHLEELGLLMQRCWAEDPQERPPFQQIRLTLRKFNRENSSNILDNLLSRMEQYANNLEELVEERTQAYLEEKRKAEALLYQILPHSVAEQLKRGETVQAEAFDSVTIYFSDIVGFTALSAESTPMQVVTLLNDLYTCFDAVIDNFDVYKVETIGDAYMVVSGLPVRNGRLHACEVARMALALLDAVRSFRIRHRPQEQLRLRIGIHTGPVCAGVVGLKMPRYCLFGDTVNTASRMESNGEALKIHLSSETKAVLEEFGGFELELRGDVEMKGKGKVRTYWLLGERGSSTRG
Sequence of Atrial natriuretic peptide receptor 2 (Homo sapiens) (P20594 whole entry, looked up): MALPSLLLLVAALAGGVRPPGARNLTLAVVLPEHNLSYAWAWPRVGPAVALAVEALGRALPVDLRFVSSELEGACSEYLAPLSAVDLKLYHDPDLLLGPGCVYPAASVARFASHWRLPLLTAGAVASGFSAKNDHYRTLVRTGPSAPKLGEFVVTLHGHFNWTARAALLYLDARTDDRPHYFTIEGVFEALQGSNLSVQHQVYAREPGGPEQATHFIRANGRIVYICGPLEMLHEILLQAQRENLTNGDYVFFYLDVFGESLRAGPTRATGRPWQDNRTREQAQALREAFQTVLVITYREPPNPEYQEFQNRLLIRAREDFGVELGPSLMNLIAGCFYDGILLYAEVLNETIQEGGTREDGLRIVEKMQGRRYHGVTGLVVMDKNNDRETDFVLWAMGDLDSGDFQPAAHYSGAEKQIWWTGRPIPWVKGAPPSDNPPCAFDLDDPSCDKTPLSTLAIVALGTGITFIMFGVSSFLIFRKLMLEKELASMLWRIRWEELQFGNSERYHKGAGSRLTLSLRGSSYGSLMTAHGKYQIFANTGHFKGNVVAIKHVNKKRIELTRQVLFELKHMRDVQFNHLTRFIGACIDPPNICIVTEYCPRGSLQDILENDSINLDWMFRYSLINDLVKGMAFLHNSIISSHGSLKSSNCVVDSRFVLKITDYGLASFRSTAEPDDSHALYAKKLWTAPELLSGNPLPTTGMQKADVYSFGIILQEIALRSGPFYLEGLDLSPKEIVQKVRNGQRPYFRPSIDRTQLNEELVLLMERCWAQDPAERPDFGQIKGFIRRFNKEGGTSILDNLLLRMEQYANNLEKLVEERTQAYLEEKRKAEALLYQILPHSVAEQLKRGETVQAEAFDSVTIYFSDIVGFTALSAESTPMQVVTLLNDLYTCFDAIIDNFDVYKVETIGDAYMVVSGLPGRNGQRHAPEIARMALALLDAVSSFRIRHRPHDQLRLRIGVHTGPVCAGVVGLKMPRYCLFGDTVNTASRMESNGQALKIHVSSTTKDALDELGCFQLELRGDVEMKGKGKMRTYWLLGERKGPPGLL

For the molecule `COP(=O)(OC)OC=C(Cl)Cl`, the Potency entry in test [1] and in test [2] was “inactive” each time.
For the molecule `CCN(CC)C(C)C(=O)c1ccccc1` (configuration not stated), the Potency entry in test [1] and in test [2] was “inactive” each time.
Consider `COc1ccc2c3c1O[C@H]1[C@@H](O)C=C[C@H]4[C@@H](C2)N(C)CC[C@@]341`, for which the Potency result in test [1] was “inactive”.
As to `CC(C)NCC(O)c1ccc(N)c(C#N)c1` (configuration not stated), the Potency result in test [1] and in test [2] was “inactive” throughout.
Turning to `O=C(O)Cc1ccccc1`, the Potency entry in test [1] and in test [2] was “inactive” each time.
For `C[N+]1(CCC(C(N)=O)(c2ccccc2)c2ccccc2)CCCCC1`, the Potency result in test [1] and in test [2] was “inactive” throughout.
As for `c1cc2c(c(N3CCNCC3)c1)OCCO2`, the Potency entry in test [1] and in test [2] was “inactive” each time.
On to `C[C@H](N)[C@H](O)c1ccc(O)c(O)c1`, for which the Potency entry in test [1] and in test [2] was “inactive” in each case.
Take `c1ccc2nc(N3CCNCC3)ccc2c1`: the Potency result in test [1] and in test [2] was “inactive” each time.
`COc1ccc(OC)c(CC(C)N)c1` (configuration not stated): the Potency result in test [1] and in test [2] was “inactive” in each case.
With `CCC1(c2ccccc2)CCC(=O)NC1=O` (configuration not stated), the Potency entry in test [1] and in test [2] was “inactive” each time.
With `COc1ccc2c(C(=O)c3ccc(Cl)cc3)c(C)n(CC(=O)O)c2c1`, the outcome in test [3] was inactive. The Potency result in test [1] and in test [2] was “inactive” throughout.
`CNC(=O)NC(O)C(Cl)(Cl)Cl` (configuration not stated): the Potency entry in test [1] and in test [2] was “inactive” in each case.
For `COP(=S)(OC)Oc1ccc(S(N)(=O)=O)cc1`, the Potency result in test [1] and in test [2] was “inactive” each time.
For `CC[C@H]1C[C@H]2[C@@H]3CCC4=CC(=O)CC[C@@H]4[C@H]3CC[C@]2(C)[C@H]1O`, the result in test [3] was inactive. Also, the Potency entry in test [2] is “inactive”.
On to `CCC(=O)O[C@H]1CC[C@H]2[C@@H]3CCC4=CC(=O)CC[C@]4(C)[C@H]3CC[C@]12C`, for which, in test [1], the Potency is 2.78 µM (active). The Potency result in test [2] is “inactive”.
Taken in the same sequence, the figures for `CC(C)(C)OC(=O)c1ncn2c1[C@@H]1CCCN1C(=O)c1c(Br)cccc1-2` were “inactive” and “inactive”.
`O=C(N[C@H]1N=C(c2ccccc2F)c2cccc3c2N(CC3)C1=O)c1cc2ccccc2[nH]1`: the outcome in test [3] was inactive. Besides, the Potency result in test [1] and in test [2] was “inactive” each time.
In the case of `C[C@]12CC[C@H]3[C@@H](CCC4=CC(=O)CC[C@@H]43)[C@@H]1CC[C@@H]2O`, in test [1], the Potency is 2.91 µM (active) and 5.8 µM (active). Further, the Potency entry in test [2] is “inactive”.
Take `C[C@]12CC[C@H](O)CC1=CC[C@@H]1[C@@H]2CC[C@]2(C)C(=O)CC[C@@H]12`: the Potency entry in test [1] and in test [2] was “inactive” each time.
As to `CCC1(c2cnc[nH]2)Cc2ccccc2C1`, the Potency result in test [1] is “inactive”.
Take `COC(=O)C1=CCCN(C)C1`: the Potency result in test [1] and in test [2] was “inactive” throughout. The outcome in test [4], in test [5] and in test [6] was inactive.
